HSF1 activator: increases HSF-1 driven luciferase reporter signal; activation, % at 9 µM; NIH3T3-HGL HSF-1 luciferase reporter, MG132, 8 h; 100% = twice DMSO control signal; actives 1.7% (n = 300,000); AID 504408;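 active means mean replicate activation of at least 50% with a set share of replicates each reaching 50%; inconclusive means only one of those two conditions met; inactive means mean below 50% and too few replicates reaching it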;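 further: 0% = median of the neutral control wells and 100% = twice that signal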
AHR act: activators of human aryl hydrocarbon receptor | AHR-responsive luciferase reporter cells, luminescence | activation, % at 5 µM | actives 2.5% (n = 320,000); in the data active means activation above about 47%;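 further: 0% = vehicle wells and 100% = reference agonist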
Target sequence (P35869 whole entry, looked up): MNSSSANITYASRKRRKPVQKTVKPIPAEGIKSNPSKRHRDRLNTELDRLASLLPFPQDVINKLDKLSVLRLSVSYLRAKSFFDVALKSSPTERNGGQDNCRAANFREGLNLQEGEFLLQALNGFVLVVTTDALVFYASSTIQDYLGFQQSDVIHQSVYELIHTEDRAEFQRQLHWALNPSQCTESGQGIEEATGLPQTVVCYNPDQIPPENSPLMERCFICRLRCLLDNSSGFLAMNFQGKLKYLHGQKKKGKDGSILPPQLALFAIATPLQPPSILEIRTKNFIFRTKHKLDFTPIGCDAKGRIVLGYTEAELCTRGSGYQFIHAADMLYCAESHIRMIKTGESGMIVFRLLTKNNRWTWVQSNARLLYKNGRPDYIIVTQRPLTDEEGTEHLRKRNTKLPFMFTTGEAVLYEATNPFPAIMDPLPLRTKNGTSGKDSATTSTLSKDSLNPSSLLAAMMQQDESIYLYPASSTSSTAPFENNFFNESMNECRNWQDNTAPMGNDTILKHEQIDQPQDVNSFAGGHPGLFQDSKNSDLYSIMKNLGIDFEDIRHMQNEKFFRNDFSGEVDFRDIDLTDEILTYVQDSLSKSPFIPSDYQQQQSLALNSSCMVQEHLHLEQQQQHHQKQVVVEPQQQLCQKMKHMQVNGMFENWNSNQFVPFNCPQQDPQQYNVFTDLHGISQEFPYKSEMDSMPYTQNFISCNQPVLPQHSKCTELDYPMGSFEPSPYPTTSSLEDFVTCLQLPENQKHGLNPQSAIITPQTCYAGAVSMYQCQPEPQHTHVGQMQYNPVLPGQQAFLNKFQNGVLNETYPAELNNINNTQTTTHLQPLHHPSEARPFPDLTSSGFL
HSF1 inh: HSF1 inhibition. NIH3T3-HGL HSE-luciferase, MG132-induced, luminescence 8 h; stronger effect = lower value. activity change, negative = inhibition, % at 7.5 µM (by protocol). actives 0.77% (n = 300,000). AID 2098;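 active means more than half of replicate wells show activity change below -50%, luminescence cut by over half; inconclusive means some wells, but at most half, below -50%; inactive means no replicate well below -50%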;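 further: luciferase reports HSF-1 transcriptional activity via heat shock element; 0% = median of DMSO wells and -100% = zero luminescence signal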
DAX1 inh: inhibitors of human orphan nuclear receptor DAX1 (NR0B1); P51843; actives 0.99% (n = 340,000); HEK293 Gal4-DAX1 luciferase reporter, luminescence; inhibition, % at 6.75 µM;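 active means inhibition above the mean over all tested compounds plus 3 SD, cut at about 4.2% in these data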;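 further: 0% = DAX1-transfected cells with DMSO and 100% = empty-vector control cells with DMSO; inhibition shows as a rise in luminescence from relieved DAX1 repression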
GAA850 FXN act: frataxin GAA850 promoter activation. HEK293 lucGAA850 FXN promoter luciferase reporter, 24 h; percent of 10 µM SAHA response. activation, % at 6 µM. actives 0.56% (n = 360,000). AID 540364;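 active means activation above the average of all compounds screened plus 3 SD, cutoff fixed separately per campaign, cut at about 7.5% in these data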;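 further: 0% = DMSO wells and 100% = 10 µM SAHA wells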
Starred values were filed as active, the others as inactive; ? = inconclusive; / = no result given; ! = not confirmed by another sample. A selection: hits, their analogues and other compounds. The true share with any hit is near 5.4%.

SMILES	HSF1 activator	AHR act	HSF1 inh	DAX1 inh	GAA850 FXN act
O=C(Nc1ccc(Cl)c([N+](=O)[O-])c1)c1cnccn1	-4	70*	6	2	1
O=S(=O)(c1cccc(-c2nnc(SCc3nc4ccccc4s3)o2)c1)N1CCOCC1	54*	20	54	1	3
CC(=O)c1ccc(NC(=O)c2ccn[nH]2)cc1	8	5	28	2	4
CC(=O)C1=C(O)C(=O)N(CCc2c[nH]c3ccccc23)C1c1ccccc1 (centres undefined)	3	6	-6	4	1
COc1ccc(CCNC(=O)Cc2cccs2)cc1	-67	12	-55*	-1	2
CCN1C(=O)N[C@@H](CCc2ccccc2)C(C(C)=O)=C1C	6	1	1	0	0
C/C(CC(=O)NC(C)(C)C)=N\NC(=O)c1ccccc1N	29	13	20	4.7*	3
CC1(C)Cc2c(sc3nc4n(-c5ccccc5)cnn4c(=O)c23)CO1	23	0	5	1	1
Cc1c(C(=O)Nc2ccc(F)cc2)sc2ncn(CC(=O)N3CCCCC3)c(=O)c12	-64	42	-55*	0	2
CN(C=O)c1cc([N+](=O)[O-])ccc1OCc1ccccc1	/	/	/	1	-2
Cc1nc(Cl)sc1C(=O)Nc1cccc(C(F)(F)F)c1	/	/	/	-1	0
Cc1cccnc1NC(=O)c1c(O)c2ccccc2n(C)c1=O	-2	54*	2	0	2
CCCCCn1c(SCC(=O)c2ccccc2)nc2cc(C(=O)NCC3CCCO3)ccc2c1=O (centres undefined)	/	/	/	0	-2
Cc1ccc(NC(=O)c2cncc(Br)c2)cc1S(=O)(=O)N(C)C	22	67*	15	1	6
CC(=O)c1cc(C#N)c(Oc2ccc(Cl)cc2Cl)nc1C	5	11	-6	0	0
C/C(N)=C(/C#N)C(=O)CSc1nnc(-c2ccc(OC(F)F)cc2)o1	78*	14	46	6.3*!	7
CCCS(=O)(=O)N1CCCC(C(=O)N2CCC(Cc3ccccc3)CC2)C1 (centres undefined)	-86	-3	-81*	-1	-1
O=C(COC(=O)/C=C/c1ccc(C(F)(F)F)cc1)NC1CC1	-58	1	-56*	0	1
Cc1cccc(NC(=O)c2cc([N+](=O)[O-])ccc2Cl)c1O	29	48*	19	1	0
O=C(NCCCNC(=O)c1cnccn1)c1cccc(F)c1	5	-1	-4	0	0
CCOc1ccc2ncc(S(=O)(=O)c3ccc(C)cc3)c(N3CCC4(CC3)OCCO4)c2c1	104*	34	41	-2	-2
Oc1cccc(C=Nc2cccc3ccccc23)c1O	24	51*	6	0	6
CCOC(=O)CC(=O)CSc1nc2c(cc1C#N)CCCCCC2	-26	2	-6	0	-1
O=C(CN1C(=O)CCC1=O)Nc1nc(-c2ccc(Cl)s2)cs1	0	78*	2	2	2
N#Cc1ccccc1NC(=O)CSc1cn[nH]n1	2	3	-1	-1	1
SMILES	HSF1 activator	AHR act	HSF1 inh	DAX1 inh	GAA850 FXN act
COc1ccc(NC(=O)c2cc3cc(C)ccc3n2C)c(OC)c1	-2	59*	-6	-1	-1
O=C(NN=Cc1ccc2c(c1)CCN2)c1cccs1	/	/	/	5.6*	1
CC(=O)c1ccc(NC(=O)CCCN2C(=O)COc3ccc(C)cc32)cc1	-10	8	-4	-1	2
CC(=O)Nc1ccc(N=Cc2c(O)c3ccccc3oc2=O)cc1	63*	/	26	0	2
CCCCNC1C(CC)C(CCC)C(C#N)(C#N)C1(C#N)C#N (centres undefined)	118*	-4	84	-2	0
Cc1csc(=O)n1CCC(=O)O	9	1	7	-1	0
CC(=O)N(CCc1ccccc1C)Cc1cc2cc3c(cc2[nH]c1=O)OCO3	14	61*	-5	1	-3
Cc1ccc2nc(-c3ccccc3)cc(C(=O)N(C)CC(=O)Nc3ccccc3Br)c2c1	0	9	-3	-2	-5
Cc1ccc(S(=O)(=O)N2C[C@@H](C)[C@]3(C2)[C@H](O)[C@H](OC(=O)NCc2ccccc2F)C[C@H]2C(=O)N(c4ccccc4)C(=O)[C@H]23)cc1	/	/	/	0	-3
N#Cc1cc([N+](=O)[O-])ccc1NC(=O)CSc1n[nH]c(=O)[nH]c1=O	/	12	/	-3	3
O=C(c1ccc(Br)cc1)c1coc2ccc(O)cc12	-24	-4	-22	12*	1

Source: PubChem (several laboratories)
